Sm TGR inh = qHTS Assay for the Inhibitors of Schistosoma Mansoni Peroxiredoxins | Schistosoma mansoni thioredoxin glutathione reductase (TGR), Q962Y6 | purified TGR, DTNB reduction, TNB absorbance 405 nm | Potency, µM (titrated, usually from 114 µM), hits mostly inhibitors | 3% of 360,000 active | AID 485364, 2010; note: nearly all actives have a fitted effect of over 60% in size
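Kinetic colorimetric format: TGR-catalysed, NADPH-driven DTNB reduction monitored via TNB absorbance. Enzyme dispensed at 20 nM; compound exposure 15 min at room temperature before reaction start.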
AMA1-RON2 inh = qHTS for Inhibitors of AMA1-RON; Towards Development of Antimalarial Drug Lead: Primary Screen; Potency, µM (doses to about 58.2 µM), usual class: inhibitors; AlphaScreen AMA1-biotinylated RON2 peptide binding; 0.2% of 360,000 active; Plasmodium falciparum AMA1 (3D7) - RON2 peptide interaction; AID 720542, 2013; note: nearly all actives have a fitted effect of over 45% in size
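AMA1 (3D7) with his tag at 25 nM final met compounds first, then biotinylated RON2 peptide at 25 nM; detection used donor plus acceptor beads, 10 µg/mL apiece, read by AlphaScreen after 30 min at room temperature.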
Pf growth 96h = Primary qHTS for delayed death inhibitors of the malarial parasite plastid, 96 hour incubation. P. falciparum luciferase reporter growth, 96 h. Potency, µM (highest dose often 28.7 µM), hits mostly inhibitors. 6.9% of 320,000 active
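Luminescence readout: decreased luciferase signal marks inhibited growth of reporter-expressing P. falciparum in infected red cells (2% hematocrit, 0.05% parasitemia final), exposed to compound two generations (96 h, 37 C, 5% CO2).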
NS1 function inh = qHTS Assay for Inhibitors of Influenza NS1 Protein Function; 0.4% of 270,000 active; Potency, µM (series often up to 46.1 µM); calls by dose curve; note: actives are rising curves; nearly all actives have a fitted effect of over 50% in size
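Read-out: OD600 growth recovery of NS1-expressing budding yeast. Cells grown overnight at 30C in -URA glucose medium, washed, resuspended and diluted 1:100 in 2% galactose assay medium, pH 6.0. Same strain lacking NS1 served as positive control.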
Pf growth 48h = Primary qHTS for delayed death inhibitors of the malarial parasite plastid, 48 hour incubation. P. falciparum luciferase growth in erythrocytes, 48 h. Potency, µM (series often up to 28.7 µM), hits mostly inhibitors. AID 504832, 2011. 5.9% of 310,000 active
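Growth was read as firefly luciferase luminescence after a 48 h, 37 C, 5% CO2 exposure of compounds to reporter-bearing P. falciparum cultures (0.1% parasitemia, 2% hematocrit final) in Albumax-supplemented RPMI 1640.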
Hits are given with their value; . = inactive; ? = inconclusive; / = no result shown; [ ] = another dose, or the depositor's remark. This is a sample that favours compounds with a hit; in the whole collection about 11% have one here. Unless noted, calls come from the whole dose curve; as a rule, active = well fitted curve in the direction sought with a large enough effect; inconclusive = small, poorly fitted or top-dose-only effect, or another doubt; inactive = no such curve, though single readings can be large; an effect the other way counts as inactive or inconclusive.

SMILES	Sm TGR inh	AMA1-RON2 inh	Pf growth 96h	NS1 function inh	Pf growth 48h
COc1cccc(C2c3[nH]c4ccccc4c3C[C@H]3C(=O)N(c4ccccc4C(=O)N4CCC(C(=O)O)CC4)C(=O)N23)c1 (stereo not given in full)	.	.	?	.	?
COc1cccc(OC)c1OCCCCN1CCCCC1	.	?	13µM	.	?
Cc1ccccc1OCC(O)Cn1c(Br)nc2c1c(=O)n(C)c(=O)n2C (stereo not given)	.	.	?	.	.
O=S(=O)(c1ccccc1)N1CCN(Cc2c(O)ccc3ccccc23)CC1	/	.	/	/	/
Cn1c(N)c(C(=O)COC(=O)Cc2ccc(Br)cc2)c(=O)n(C)c1=O	/	.	/	/	/
CN(Cc1ccccc1)Cc1nc2c(c(=O)n(C)c(=O)n2C)n1CCCc1ccccc1	.	.	10.4µM	.	.
Cn1c(C(=O)NCCC2=CCCCC2)cc2c(=O)n3ccccc3nc21	.	.	6.57µM	.	.
N/C(=N\OC(=O)c1ccc(Br)o1)c1cccnc1	.	.	.	/	.
COc1ccc(-n2c(=O)n(Cc3ccccc3)c(=O)c3[nH]cnc32)cc1	.	.	?	.	.
COc1ccc(OC)c(NC2=NC3(CCCC3)N=C(N)N2)c1	.	.	/	.	.
CCOC(=O)[C@H]1[C@H]2COc3ccc(Br)cc3[C@@H]2N2C(=O)CN(Cc3ccc(OC)cc3)C(=O)[C@@]12C	.	.	?	/	7.38µM
COc1cc2[nH]c(=O)n(Cc3ccccc3Cl)c(=O)c2cc1OC	.	.	4.7µM	.	.
CC/C(=N\NC(=S)Nc1cccc(C)c1)c1ccccc1	/	.	?	.	9.28µM
COc1cc2nc(NCCC(C)C)n3nc(-c4ccccc4)nc3c2cc1OC	.	/	/	/	/
CC(C)CC(OC(=O)c1cccs1)C(=O)NCc1ccco1 (stereo not given)	39.8µM	.	.	.	13.1µM
N#Cc1ccc(C(c2nnnn2C2CCCC2)N2CCC(Cc3ccccc3)CC2)cc1 (stereo not given)	.	.	.	.	4.7µM
COc1ccc(CCNC(=O)c2c[nH]c3ccccc3c2=O)cc1OC	.	.	.	.	?
CC1CCN(C2=NC(=O)/C(=C/c3cn(-c4ccccc4)nc3-c3cccc(S(=O)(=O)N(C)C)c3)S2)CC1	.	.	?	.	7.4µM
CCCN(Cc1cccs1)C(=O)Nc1cc(C)ccc1OC	.	/	/	/	/
CC1CN(S(=O)(=O)c2cccc(C(=O)OCc3cc(=O)oc4cc(O)ccc34)c2)CC(C)O1 (stereo not given)	.	.	.	.	?
Oc1ccccc1N1CCN(c2ncnc3scc(-c4ccc(F)cc4)c23)CC1	.	.	?	.	13µM
CCCCN(C(=O)c1ccc(N(C)S(=O)(=O)c2ccc(C)cc2)cc1)c1c(N)n(CCCC)c(=O)[nH]c1=O	.	.	?	/	?
Cc1cccc(OC2(c3ccccc3)OC(=O)c3ccccc32)c1C (stereo not given)	.	.	9.28µM	.	?
Cc1ccc(CN2CCC(CO)(CC3CCCCO3)CC2)o1 (stereo not given)	45µM	.	?	.	.
COc1ccc(-c2ccc(/C=N/NC(=O)Cc3nnc(N)s3)o2)cc1Cl	56.2µM	.	.	.	?
SMILES	Sm TGR inh	AMA1-RON2 inh	Pf growth 96h	NS1 function inh	Pf growth 48h
CCn1c(C)c2c(C)nnc(C)c2c1C	45µM	.	?	.	.
CCc1ccccc1NC(=O)C1=CC(c2ccc3c(c2)OCO3)=NS(=O)(=O)N1C	.	/	/	/	/
CCOc1ccccc1NC(=O)CSC1=Nc2ccccc2C2=NC(CC(=O)NCc3ccc4c(c3)OCO4)C(=O)N12 (stereo not given)	.	/	/	/	/
O=C(CCNS(=O)(=O)c1ccc(Br)s1)N1CCN(c2ccccc2)CC1	.	.	12µM	.	.
O=C(Nc1cccs1)Nc1ccc(Br)cc1F	.	.	11.7µM	.	?
C#CCOCCOCCOCCNc1nc(N2CCN(C(=O)[C@H]([C@@H](C)CC)n3cc(CCCCN)nn3)CC2)nc(N2CCN(C(=O)[C@H](CCCCN)n3cc(CC(C)O)nn3)CC2)n1 (stereo not given in full)	.	.	.	/	.
CCC1(c2ccccc2)NC(=O)N(CC(=O)Nc2cc(S(=O)(=O)N3CCCCC3)ccc2OC(C)C)C1=O (stereo not given)	.	.	?	/	10µM
CCc1nnc(NC(=O)c2ccc(S(=O)(=O)N3CCCc4ccccc43)cc2)o1	.	.	/	.	7.4µM
CN(Cc1ccc(C(C)(C)C)cc1)C(=O)Cc1ccc(S(=O)(=O)N2CCOCC2)s1	.	.	13µM	/	9.3µM
CCCCn1c(=O)c2oc3ccccc3c2n(Cc2cccc(C)c2)c1=O	.	/	/	/	/
CCN1CCc2nc(NC(=O)Cc3ccc4c(c3)OCCO4)sc2C1	?	.	.	.	?
CC(C)(C)C(=O)n1nc(-c2ccccc2)oc1=O	32µM	.	.	.	.
CC(C)[C@H](NC(=O)c1ccc([N+](=O)[O-])cc1Cl)C(=O)N1CCN(C/C=C/c2ccccc2)CC1	/	.	/	/	/
CCc1ccc(NC(=O)N2CCOc3ccc(Cl)cc32)cc1	.	/	/	/	/
Cc1cccc(N2CCN(S(=O)(=O)c3ccc(Cl)nc3)CC2C)c1 (stereo not given)	/	.	/	/	/
Cc1ccc(S(=O)(=O)N(C)C)cc1NC(=S)N(C)C1CCN(C)CC1	.	.	.	.	.
CC(Sc1nc2cc([N+](=O)[O-])ccc2n1-c1ccc(F)cc1)C(=O)NCc1ccc2c(c1)OCO2 (stereo not given)	.	.	1.7µM	?	?
Cc1nn2c(Nc3ccccc3)c3c(nc2c1-c1ccccc1)CCC3	.	.[11.6 µM]	5.9µM	.	.
Cc1cccc(OCc2nc3c4c(ncn3n2)-c2ccccc2CC42CCCC2)c1	.	.	?	.	.
COc1ccc(-c2cc(=S)ss2)cc1	/	/	?	/	.
CCN1CCN(Cc2nc3c(c(=O)n(C)c(=O)n3C)n2CCc2ccccc2)CC1	.	.	11.7µM	.	.
Cn1ccnc1C(=O)c1ccc(N)cc1	.	.	.	.	.
COc1ccc(CN(CC2CCCO2)S(=O)(=O)c2ccc(-n3cnnn3)c(OC)c2)cc1 (stereo not given)	.	.	.	.	.
CC1C(=O)N2CCCc3cc(NC(=O)C(=O)NCCN4CCOCC4)cc1c32 (stereo not given)	.	.	.	/	.
CCOc1ccccc1N(C)C(=O)CCS(=O)(=O)c1ccc2c(c1)NC(=O)C(C)S2 (stereo not given)	35.5µM	.	.	.	?
SMILES	Sm TGR inh	AMA1-RON2 inh	Pf growth 96h	NS1 function inh	Pf growth 48h
CCc1ccc(NC(=O)C2CCN(C(=O)N3CC(CC)Oc4ccccc43)CC2)cc1 (stereo not given)	.	/	/	/	/
COc1cccc(C(=O)Nc2nc(-c3nnn(-c4cccc(Cl)c4C)c3C)ns2)c1	.	/	/	/	/
O=C(CSc1nc2ccccc2c(=O)n1Cc1ccco1)NCc1ccco1	40µM	.	.	.	?
CCOC(=O)c1c(/N=C/c2cc(OC)cc([N+](=O)[O-])c2O)sc(C)c1C	.	.	.	.	.
Cc1ccc(C)c(NC(=O)CCc2nnc3ccc(N4CCCC4)nn23)c1	.	.	?	.	.
COc1ccc(OC)c(COC(=O)c2cc([N+](=O)[O-])ccc2N2CCOCC2)c1	.	.	2.94µM	/	4.65µM
COc1ccccc1-n1c2nc3ccccc3nc2c2c(=O)n(-c3cc(C)cc(C)c3)cnc21	.	.	?	?	13µM
Cc1cc(C)c2c(-n3cccc3)c(C(=O)NCCc3ccccc3)sc2n1	.	/	/	/	/

Assay outcomes (PubChem)
